# Assay outcomes deposited in PubChem BioAssay by National Center for Advancing Translational Sciences (NCATS).
# The list is not random: actives were taken first. Their share in the collection is about 2.6%.
# Cruzain inh Det – qHTS Assay for Promiscuous and Specific Inhibitors of Cruzain (with detergent); Cruzipain (Trypanosoma cruzi), P25779; purified cruzain, Z-FR-AMC fluorescence, 0.01% Triton; Potency, µM, inactives show max response, negative = inhibition, actives largely listed as inhibitors; 0.43% of 200,000 active; AID 1478, 2009;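 further: plate controls were neutral wells for no effect and buffer without enzyme for full effect; nearly all actives have a fitted effect of over 40% in size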
# Target sequence (P25779 123-467 limits assumed): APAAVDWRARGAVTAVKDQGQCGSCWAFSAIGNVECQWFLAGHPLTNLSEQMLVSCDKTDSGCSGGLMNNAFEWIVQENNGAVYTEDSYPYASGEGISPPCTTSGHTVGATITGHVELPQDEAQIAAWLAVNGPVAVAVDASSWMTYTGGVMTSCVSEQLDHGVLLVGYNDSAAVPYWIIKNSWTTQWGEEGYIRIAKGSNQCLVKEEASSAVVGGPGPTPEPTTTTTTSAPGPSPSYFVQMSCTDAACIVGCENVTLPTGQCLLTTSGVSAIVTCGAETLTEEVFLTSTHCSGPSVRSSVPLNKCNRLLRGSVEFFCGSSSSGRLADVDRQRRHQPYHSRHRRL
#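 In this qHTS format, compounds are incubated with 1.5 nM cruzain for 15 min at room temperature before 2 uM Z-FR-AMC is added. Release of AMC is followed at 360/450 nm, and progress is taken as the 60 s fluorescence difference.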
# Cruzain noTriton – qHTS Assay for Promiscuous and Specific Inhibitors of Cruzain (without detergent). Cruzipain (Trypanosoma cruzi), P25779. 2.3% of 200,000 active. AID 1476, 2009. purified cruzain, Z-FR-AMC fluorescence, no detergent. Potency, µM, for the others: max response, negative = inhibition, hits mostly inhibitors;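 further: plate controls were enzyme without inhibitor for no effect and buffer without enzyme for full effect; nearly all actives have a fitted effect of over 40% in size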
#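 Purified cruzain at 1.5 nM, pre-incubated 15 min with compound at room temperature in 100 mM sodium acetate pH 5.5, 5 mM DTT, 0.00005% Triton X-100. Reaction started with 2 uM Z-FR-AMC; AMC fluorescence increase over 60 s gives rate.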
# * hit, by the source's call; ? = inconclusive. The call rests on the fitted dose curve; in most records, active means well fitted curve in the direction sought with a large enough effect; inconclusive means small, poorly fitted or top-dose-only effect, or another doubt; inactive means no such curve, though single readings can be large; an effect the other way counts as inactive or inconclusive. Potency means the concentration at half of the fitted maximal effect.
SMILES,Cruzain inh Det,Cruzain noTriton
CCOC(=O)C1=C(c2ccccc2)NC(=S)NC1c1cccc([N+](=O)[O-])c1 (stereo not drawn),-5.9%,3.2%
CCNc1nc(SC(C(C)=O)C(C)=O)nc(N(C)C)n1,5.0%,-2.4%
Cc1cccc(-c2ccc(-c3cc(=O)oc4cc(C)cc(C)c34)cc2)c1,3.2%,?
COc1ccc(C)cc1Nc1nc(-c2c[nH]c3ccccc23)cs1,-3.3%,15.8µM*
Cc1ccccc1NC(=O)Cn1c(=O)n(Cc2ccc3c(c2)OCO3)c(=O)c2oc3ccccc3c21,0.5%,5.0%
O=C(NCc1ccccc1)N1CCc2c(sc3c2CCCC3)C1c1ccccc1 (stereo not drawn),-2.4%,?
CC(C)NC(=O)c1ccccc1NC(=O)/C=C/c1ccc([N+](=O)[O-])cc1,5.3%,-5.3%
O=P(O)(O)c1ccccc1 (tested in a mixture with another compound),1.5%,4.9%
O=c1ccn(Cc2ccccc2)c(=O)n1Cc1ccccc1,-3.6%,3.0%
O=c1c(-c2ccc(O[C@@H]3O[C@H](CO)[C@@H](O)[C@H](O)[C@H]3O)cc2)coc2cc(O)cc(O)c12,-3.2%,-0.3%
O=C(Nc1cc(Cl)cc(Cl)c1)c1ccc(F)c(S(=O)(=O)N2CCCC2)c1,-2.6%,25.1µM*
c1cc(CSc2ncnc3nc[nH]c23)ccn1,1.6%,2.8%
O=C(O)CC[C@H](NC(=O)c1ccccc1C(=O)O)C(=O)O,4.4%,7.7%
NCCSC(c1ccccc1)c1ccccc1,-1.4%,-1.3%
Cn1cc(/C=C2\SC(=S)N(NC(=O)c3ccccc3Cl)C2=O)c2ccccc21,-2.8%,10µM*
O=c1oc2ccc(Cl)cc2cc1-c1nnc(Nc2cccc(C(F)(F)F)c2)s1,-0.8%,5.01µM*
Cc1cc(=O)n2nc(N3CCC(C(=O)Nc4ccc(Br)cc4F)CC3)sc2n1,-4.9%,-1.2%
NNC(N)=S,-29.2%,-13.4%
Cc1ccc(N2C(=O)[C@@H]3CSC(c4ccc(Cl)cc4)N3C2=O)cc1 (stereo partly drawn),-4.3%,9.2%
O=C(CSc1ncc2c(n1)-c1ccccc1N(Cc1ccc(F)cc1)S2(=O)=O)c1ccc(Cl)cc1,0.8%,25.1µM*
O=C(NCCc1cn2ccccc2n1)c1ccccc1F,-13.9%,?
Cc1ccccc1Cn1ccn(-c2ccc(F)c(F)c2)c(=O)c1=O,-2.8%,-3.4%
C[C@@H](C(=O)Nc1ccc2ccccc2c1)[C@H]1C[C@]1(C)[C@H](NS(=O)(=O)c1ccc(-c2ccccc2)cc1)c1ccccc1,0.7%,3.16µM*
COc1ccc(NC(=O)Cn2nnc(C(=O)Nc3ccc(C)c(F)c3)c2N)cc1Cl,0.5%,6.5%
O=C(NCCNC(=O)c1ccco1)c1cccc(F)c1,0.0%,1.6%
SMILES,Cruzain inh Det,Cruzain noTriton
COc1ccc(S(=O)(=O)c2c(Nc3ccccc3F)sc(C(=O)c3cccc(OC)c3)c2N)cc1,-1.2%,12.6µM*
Cc1oc(C)c2c(=O)cc(-c3ccc4c(c3)OCO4)cc(OC(=O)c3ccccc3Cl)c12,-2.2%,-4.3%
CCOc1cc(/C=C/c2cc(C(=O)O)c3ccccc3n2)ccc1O,-9.9%,-10.0%
Cc1ccc2[nH]c3c(NCCN4CCOCC4)ncnc3c2c1,-26.2%,20µM*
CCn1c(CC(=O)Nc2ccc(C)c(Cl)c2)nnc1SCc1ccc(Cl)c(Cl)c1,5.1%,12.6µM*
CS(C)(=O)=O,-3.6%,0.0%
CCc1ccc(NS(=O)(=O)c2ccc3oc(=O)c4ncn(CC)c4c3c2)cc1,-10.4%,12.1%
CCOC(=O)c1c(NC(=O)Nc2cccc(Cl)c2)sc(C)c1C,-0.4%,25.1µM*
CN1[C@@H]2CC[C@@H]1CC(OC(=O)[C@H](CO)c1ccccc1)C2 (stereo partly drawn),1.2%,-1.7%
COc1ccc(NC(=O)CN2CCN(S(=O)(=O)c3ccc(Br)cc3)CC2)cc1,-2.4%,11.6%
COc1ccc(OC)c(NC(=O)CSc2nccn2-c2cc(C)cc(C)c2)c1,-7.8%,7.1%
O=C1c2cccc3c([N+](=O)[O-])ccc(c23)C(=O)N1c1ccccn1,-10.8%,-4.5%
CCOc1ccc(Nc2sc(C(=O)c3ccc4c(c3)OCO4)c(N)c2S(=O)(=O)c2ccc(C)cc2)cc1,-2.6%,3.16µM*
O=C(CN1C(=O)CC(c2ccccc2)Sc2ccccc21)Nc1cccc(Cl)c1 (stereo not drawn),-2.6%,-4.3%
OC1c2ccccc2-c2nc3ccccc3cc21 (stereo not drawn),-1.4%,-0.9%
COc1cccc(C(=O)c2sc(Nc3ccc(F)c(Cl)c3)nc2N)c1,-0.7%,-28.3%
O=C1N[C@@]2(CN3CCC2CC3)C(=O)N1CN(Cc1ccccc1)c1ccccc1,-0.5%,-5.5%
O=S(=O)(c1ccccc1)c1nc(-c2cccs2)oc1SCc1ccccc1Cl,-4.7%,-1.4%
Cc1ccsc1-c1nc(C(N)=O)c2[nH]c(=O)n(-c3ccc(Cl)cc3)c2n1,0.1%,10µM*
CNS(=O)(=O)c1ccccc1C(=N)c1ccccc1,1.5%,-3.9%
COc1cccc(CNC(=O)C2CCN(C(=O)c3cnn(-c4ccccc4)c3-n3cccc3)CC2)c1,-5.8%,?
O=C(Nc1ccc(N2CCCC2)c(Cl)c1)c1ccc(Br)o1,-13.7%,10µM*
O=C(Nc1ccc(N2CCCCC2)c(Cl)c1)c1ccc(N2CCOCC2)c([N+](=O)[O-])c1,-2.6%,-0.9%
O=C(CN1CCN(CCN2C(=O)c3cccc4cccc(c34)C2=O)CC1)c1ccc(F)cc1,-28.4%,?
CC(=O)N1C2(C=CC1(C)C(=O)NCc1ccccn1)CCCCC2 (stereo not drawn),0.1%,-8.1%
SMILES,Cruzain inh Det,Cruzain noTriton
O=C(CSc1nc(-c2ccccc2)nc2ccccc12)Nc1nccs1,-2.1%,?
O=C(Nc1ccc(O)c(-c2nc3ccccc3o2)c1)c1ccc(Br)cc1,0.5%,-2.4%
CCOc1ccccc1N1Cc2cc(C)c(C)cc2C1,3.1%,25.1µM*
CCNc1sc(C(=O)c2cccs2)c(N)c1-c1nc2ccccc2s1,2.6%,7.94µM*
CCCOc1ccc(C(=O)Nc2ccc3oc(-c4ccc5ccccc5c4)nc3c2)cc1,3.3%,5.7%
Cc1cccc(C(=O)O/N=C(\N)c2ccc(Br)cc2)c1,0.2%,3.1%
CC(C)c1ccc(S(=O)(=O)c2nnn3c2nc(NCCc2ccccc2)c2sccc23)cc1,0.2%,10µM*
COC(=O)CSc1ncc2c(n1)-c1ccccc1N(Cc1ccccc1C)S2(=O)=O,0.0%,12.6µM*
COc1ccc(/C=C/C(=O)c2ccc(C)s2)cc1,-1.3%,1.6%
Cc1ccc(C(=O)NN2C(=O)/C(=C/c3cn(C)c4ccccc34)SC2=S)cc1,0.6%,10µM*
CCn1c2ccccc2c2cc(NC(=O)c3ccc(C)c([N+](=O)[O-])c3)ccc21,-2.7%,25.1µM*
COc1ccccc1/C=N/NC(=O)c1ccccc1NS(=O)(=O)c1ccc(C)cc1,-8.4%,-0.6%
